Laboratory results: PubChem BioAssay AID720519 (National Center for Advancing Translational Sciences (NCATS), 2013)
Records with an inconclusive call do not appear. Active and inactive are the calls of the source. Calls follow the shape of the dose curve; as a rule, active = well fitted activation curve with a large enough effect; inconclusive = small, poorly fitted or top-dose-only effect; inactive = flat fitted curve, though single readings scatter.

assay: qHTS for Inhibitors of Cell Surface uPA Generation: Confirmatory Assay for Cherry-picked Compounds; settings: cell surface uPA activity generation, qHTS confirmation; series mostly up to 115 µM; inhibition: at the top concentration; as to inhibition: 0% is about no effect
In short: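 RAW 264.7 cells at 4000/well, incubated overnight, then treated with compounds. After 24 h at 37 C, viability was read by ATPlite luminescence. An increase in signal indicates blocked uPA-dependent LF entry.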
Potency is read from the fitted curve at half-maximal effect.

| Structure (SMILES) | inhibition | Potency |
| --- | --- | --- |
| Cc1nnc2ccc(-c3ccc(NS(=O)(=O)c4ccc(Cl)s4)cc3)nn12 | -3.05% (inactive) |  |
| Cc1ccc(C(=O)NNC(=O)CNc2cccc(Cl)c2)cc1 | -2.22% (inactive) |  |
| COc1ccc(C(=O)CC2(C(=O)O)CCCCC2)cc1 | -1.31% (inactive) |  |
| COCCN(C(=O)c1ccccc1OC)c1nnc(C)s1 | -2.79% (inactive) |  |
| O=C(O)c1ccccc1/C=N/NC(=S)NC1CCCCC1 | 0.423% (inactive) |  |
| CC(C)NC(=O)CN1CCC(c2nc3ccccc3[nH]2)CC1 | -0.869% (inactive) |  |
| COc1ccc(CN2CCNC(=O)C2CC(=O)NCC2CCOCC2)cc1C (centres undefined) | -1.23% (inactive) |  |
| O=C(NC1CC1)C1CCCN(C(=O)NC2CCCCC2)C1 (centres undefined) | -1.77% (inactive) |  |
| Cc1cc(C)cc(NC(=O)C(OC(=O)c2ccc(O)cc2)c2ccccc2)c1 (centres undefined) | -2.37% (inactive) |  |
| CCN(CC)CCCn1c2c(c(SCC(=O)Nc3cccc4ccccc34)nc1=O)CCC2 | -3.24% (inactive) |  |
| COc1ccccc1N1CCN(C(=O)CCC(=O)N2CCN(c3ccc(F)cc3)CC2)CC1 | -1.44% (inactive) |  |
| NC(=O)c1cc2ccncc2c2ccccc12 | -1.41% (inactive) |  |
| CCn1c(CNc2ccc(F)cc2)nnc1SCC(=O)Nc1ccccc1OC | -2.14% (inactive) |  |
| Cc1ccc(Cl)cc1NC(=O)c1ccccc1OCC(=O)N1CCOCC1 | 1.32% (inactive) |  |
| C=CCn1c(C)cc(C(=O)COC(=O)/C=C/c2cccc(OC)c2)c1C | -2.92% (inactive) |  |
| Cc1cccc(N2CCN(Cc3ccc(Br)o3)CC2)c1C | 1.91% (inactive) |  |
| CC(NC(=O)C1CCC(C(=O)NC(C)c2ccccc2)CC1)c1ccccc1 (centres undefined) | 0.975% (inactive) |  |
| COc1ccc(C(=O)NC(C)c2cnn(-c3ccccn3)c2C)o1 (centres undefined) | -1.83% (inactive) |  |
| C=CC(=O)N1C/C(=C/c2ccccc2)C(=O)/C(=C\c2ccccc2)C1 |  | 26.1 µM (active) |
